Inconclusive results are not listed. A call without a number means that no potency is given here. Unmarked numbers belong to inactive results. Active and inactive are the calls of the source. The call rests on the fitted dose curve; in most records, active means well fitted inhibition curve with a large enough effect; inconclusive means small, poorly fitted or top-dose-only effect; inactive means flat fitted curve, though single readings scatter.
System: Zika virus NS2B-NS3 protease
Assay: Primary screen GU AMC qHTS for Zika virus inhibitors (AID 1347154); further: nearly all actives have a fitted effect of over 70% in size
Conditions: Zika NS2B-NS3 unlinked protease, AMC fluorogenic substrate; series mostly up to 54.1 µM
In short: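 Unlinked Zika NS2B hydrophilic domain/NS3 protease domain noncovalent complex (25 nM final) in 10 mM Tris-HCl pH 8.0, 0.01% Tween 20, with AMC peptide substrate. Fluorescence (ex 340, em 450 nm) change over 15 min, room temperature; percent inhibition fitted to 4-parameter Hill equation.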

Row | SMILES | Potency | activity change, negative = inhibition
1 | COC(=O)C1=C(C)NC(C)=C(C(=O)OCC(C)=O)C1c1ccccc1[N+](=O)[O-] (centres undefined) | inactive | –
2 | Cc1ccc(O)c(-n2nc3ccccc3n2)c1 | inactive | –
3 | O=C(O)Cc1cccc(-c2cc(CCCCCCc3ccc(O[C@H]4O[C@H](CO)[C@@H](O)[C@H](O)[C@@H]4O)c(-c4cccc(CC(=O)O)c4)c3)ccc2O[C@H]2O[C@H](CO)[C@@H](O)[C@H](O)[C@@H]2O)c1 | – | 1.91% [at 0.59 µM]
4 | CC(C)(C)c1nnc(NS(=O)(=O)c2ccc(N)cc2)s1 | inactive | –
5 | CCCCCC(O)c1cccc(OCc2ccc3ccccc3n2)c1 (centres undefined) | – | 14.2% [at 6.83 µM]
6 | CCCCCCOc1ccccc1C(N)=O | inactive | –
7 | c1ccc2sc(SN3CCOCC3)nc2c1 | inactive | –
8 | O=c1[nH]c2ccccc2n1CCCN1CCN(C(c2ccccc2)c2ccccc2)CC1 | inactive | –
9 | C/C(=N\O)c1ccc(OCC(=O)N2CCCCC2)cc1 | inactive | –
10 | O=C(/C=C/c1ccccc1)NCCO | inactive | –
11 | CC(C)NCC(O)COc1cccc2ccccc12 (centres undefined) | inactive | –
12 | CCCCCCCCCCCCOCCO | inactive | –
13 | O=c1cc(-c2ccccc2)oc2ccccc12 | inactive | –
14 | CCCOC(=O)c1ccc(O)cc1 | inactive | –

From PubChem BioAssay (NCATS)
